High-throughput results (PubChem BioAssay)
Most compounds without a hit are left out; they make up all but 2.2% or so of the library.
Cardio protect: cardioprotection against H2O2-induced cell death, primary screen, uHTS, H9c2 cells, ATPLite luminescence | H9c2 cardiomyocytes, H2O2 injury protection, 2 h | protection from H2O2 cell death, % at 20 µM | 360,000 compounds, 0.63% hits;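 active = compounds giving at least 50% protection of heart cells from peroxide-induced death in the single-dose screen, raw or plate-pattern-corrected value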;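 note: 0% = DMSO wells with peroxide and 100% = DMSO wells without peroxide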
PLCg1 inh: PLC-gamma1 enzyme inhibitors, primary screen, biochemical, fluorescence, purified enzyme. AID 720700, 2013. fluorogenic substrate. inhibition, % at 12.2 µM. 370,000 compounds, 0.84% hits. 1-phosphatidylinositol 4,5-bisphosphate phosphodiesterase gamma-1 (Homo sapiens), P19174
PLC-beta3 inh: human PLC-beta3 inhibitors, primary screen, biochemical, fluorescence. inhibition, % at 12.2 µM. 1-phosphatidylinositol 4,5-bisphosphate phosphodiesterase beta-3 (Homo sapiens), Q01970. 370,000 compounds, 0.18% hits. Purified PLC-beta3, fluorogenic substrate; in the data active = inhibition above about 11%;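 note: 0% = median of compound wells on plate and 100% = full blocker control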
FAS TE block: FAS thioesterase domain inhibitors, primary screen, biochemical, fluorescence intensity, uHTS | recombinant FAS-TE, OMFH fluorogenic substrate, fluorescence endpoint | Fatty acid synthase (Homo sapiens), P49327 | 360,000 compounds, 0.67% hits | inhibition, % at 15 µM | AID 602261, 2012;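 active = compounds whose normalised, plate-corrected inhibition of enzyme fluorescence in the single-dose primary screen is 50% or more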;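 note: 0% = DMSO with enzyme and 100% = substrate without enzyme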
Target sequence (P49327 whole entry, looked up, the tested form may be a part): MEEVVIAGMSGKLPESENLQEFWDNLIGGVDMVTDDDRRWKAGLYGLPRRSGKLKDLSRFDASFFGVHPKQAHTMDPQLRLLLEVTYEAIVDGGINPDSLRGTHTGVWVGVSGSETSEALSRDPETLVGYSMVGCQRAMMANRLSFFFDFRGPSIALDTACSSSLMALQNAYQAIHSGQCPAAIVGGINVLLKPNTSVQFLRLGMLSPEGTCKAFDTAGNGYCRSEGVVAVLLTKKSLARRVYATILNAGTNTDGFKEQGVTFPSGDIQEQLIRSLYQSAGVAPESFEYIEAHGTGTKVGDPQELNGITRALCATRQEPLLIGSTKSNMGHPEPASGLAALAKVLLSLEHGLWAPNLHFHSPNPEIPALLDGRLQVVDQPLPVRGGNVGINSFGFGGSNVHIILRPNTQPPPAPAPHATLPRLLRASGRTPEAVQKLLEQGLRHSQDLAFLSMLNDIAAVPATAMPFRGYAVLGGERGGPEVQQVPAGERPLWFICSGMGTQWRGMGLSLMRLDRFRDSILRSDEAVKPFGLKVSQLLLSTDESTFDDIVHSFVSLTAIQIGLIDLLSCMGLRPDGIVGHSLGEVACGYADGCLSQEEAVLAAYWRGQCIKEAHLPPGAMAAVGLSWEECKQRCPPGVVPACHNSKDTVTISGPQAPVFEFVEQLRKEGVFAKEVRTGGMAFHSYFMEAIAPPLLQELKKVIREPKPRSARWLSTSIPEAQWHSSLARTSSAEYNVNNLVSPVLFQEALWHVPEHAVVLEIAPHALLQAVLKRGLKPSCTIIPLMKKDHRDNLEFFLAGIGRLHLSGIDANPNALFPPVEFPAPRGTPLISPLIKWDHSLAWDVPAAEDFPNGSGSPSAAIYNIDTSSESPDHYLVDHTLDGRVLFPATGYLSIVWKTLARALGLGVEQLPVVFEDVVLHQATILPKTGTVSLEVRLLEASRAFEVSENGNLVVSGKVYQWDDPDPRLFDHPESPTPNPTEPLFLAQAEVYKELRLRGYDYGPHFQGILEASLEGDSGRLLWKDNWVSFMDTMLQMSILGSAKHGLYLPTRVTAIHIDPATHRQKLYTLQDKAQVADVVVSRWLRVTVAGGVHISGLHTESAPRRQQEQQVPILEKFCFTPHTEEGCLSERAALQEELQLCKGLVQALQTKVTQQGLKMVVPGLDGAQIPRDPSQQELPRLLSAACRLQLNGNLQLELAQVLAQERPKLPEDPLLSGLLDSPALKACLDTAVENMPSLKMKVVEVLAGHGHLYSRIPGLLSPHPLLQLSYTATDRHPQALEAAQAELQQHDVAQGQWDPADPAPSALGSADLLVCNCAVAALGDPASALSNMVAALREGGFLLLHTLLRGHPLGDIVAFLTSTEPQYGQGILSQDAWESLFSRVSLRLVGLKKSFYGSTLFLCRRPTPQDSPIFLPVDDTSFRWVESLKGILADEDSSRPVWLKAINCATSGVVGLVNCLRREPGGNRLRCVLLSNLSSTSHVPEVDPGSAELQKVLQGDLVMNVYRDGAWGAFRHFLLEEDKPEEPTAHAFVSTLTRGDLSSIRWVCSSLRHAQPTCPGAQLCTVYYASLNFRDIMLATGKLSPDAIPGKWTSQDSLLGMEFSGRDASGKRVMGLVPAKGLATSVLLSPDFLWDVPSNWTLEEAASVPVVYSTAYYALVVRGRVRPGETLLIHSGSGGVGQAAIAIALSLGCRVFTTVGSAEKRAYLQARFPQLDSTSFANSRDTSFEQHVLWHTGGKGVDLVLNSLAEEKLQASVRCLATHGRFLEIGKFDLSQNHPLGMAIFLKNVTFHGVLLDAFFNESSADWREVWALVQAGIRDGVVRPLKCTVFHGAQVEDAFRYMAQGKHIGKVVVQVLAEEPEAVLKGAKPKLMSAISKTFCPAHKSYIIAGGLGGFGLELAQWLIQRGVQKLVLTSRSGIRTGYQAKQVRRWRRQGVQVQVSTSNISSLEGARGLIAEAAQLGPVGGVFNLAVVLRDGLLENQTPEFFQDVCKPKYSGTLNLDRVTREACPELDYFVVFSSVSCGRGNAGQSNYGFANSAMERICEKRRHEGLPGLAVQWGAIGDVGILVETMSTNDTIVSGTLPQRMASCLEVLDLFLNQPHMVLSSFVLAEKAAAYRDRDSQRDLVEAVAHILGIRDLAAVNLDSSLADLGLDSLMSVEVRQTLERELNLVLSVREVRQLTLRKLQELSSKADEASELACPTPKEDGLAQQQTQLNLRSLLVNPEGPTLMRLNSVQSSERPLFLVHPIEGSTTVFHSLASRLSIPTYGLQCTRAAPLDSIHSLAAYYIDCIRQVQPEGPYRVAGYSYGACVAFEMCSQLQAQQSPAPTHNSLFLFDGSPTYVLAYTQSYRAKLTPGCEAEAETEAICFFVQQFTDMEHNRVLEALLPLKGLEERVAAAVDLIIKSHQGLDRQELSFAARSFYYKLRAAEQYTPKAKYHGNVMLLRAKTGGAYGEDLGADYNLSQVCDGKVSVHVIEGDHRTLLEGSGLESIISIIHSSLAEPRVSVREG
PLCg1 ctr: PLC-gamma1 enzyme inhibitors, counter-screen for PLC-beta3 inhibitor project, biochemical, fluorescence. shares compounds with PLCg1 inh. purified PLC-gamma1, fluorogenic substrate. inhibition, % at 12.3 µM. 3,300 compounds, 3.1% hits
PLCbeta3 conf: PLC-beta3 inhibitor confirmation, biochemical, fluorescence, purified enzyme | inhibition, % at 12.3 µM | AID 743261, 2014 | 3,300 compounds, 1% hits | shares compounds with PLCg1 inh | fluorogenic substrate fluorescence; in the data active = inhibition above about 11%
* marks the source's active call; other numbers are inactive results; x = no result shown. Cut-off read from the data, not from the text of the source, unless noted: active = inhibition above about 9.5%; inactive = the rest.

SMILES	Cardio protect	PLCg1 inh	PLC-beta3 inh	FAS TE block	PLCg1 ctr	PLCbeta3 conf
COc1cccc(CNC(=O)[C@H]2CCCN2C(=O)[C@H]2CCCN2C(=O)c2ccc(F)c(F)c2)c1	x	1	2	x	x	x
COC(=O)[C@H](C)NC(=O)[C@@H]1CC=C[C@@H]2CCN(CCc3ccccc3)C(=O)[C@@H]21	x	-3	-1	x	x	x
CCCC1CCC2(CC1)CCC2OC(=S)NCc1cccc(OC)c1 (stereo unspecified)	x	-3	-4	x	x	x
O=C(Nn1c(C2CCC2)nc2ccccc2c1=O)c1cccs1	-4	9	15*	-4	-6	-4
O=C(Nc1ncc2c(n1)CC(c1cccc(Cl)c1)CC2=O)c1ccco1 (stereo unspecified)	3	19*	-4	-7	-7	-2
CCOC(=O)c1c(C)c(C(=O)Nc2ccc(F)cc2)c(C)n1C	1	13*	3	-4	-4	1
COc1ccc(C2C(C#N)=C(N)Nc3onc(C(C)(C)C)c32)c(OC)c1 (stereo unspecified)	-3	6	11*	-11	-3	-1
CC1=C(C(=O)OC(C)C)C(C2CC=CCC2)NC(=O)N1 (stereo unspecified)	-3	12*	3	-4	-4	0
COC(=O)c1cc2c(c3c4cc(OC)ccc4n(S(=O)(=O)c4cccc(C)c4)c13)C(=O)N(Cc1ccccc1OC)C2	x	-20	-27	x	x	x
Cc1cc(C(=O)Nc2nc(-c3ccccn3)cs2)ccc1[N+](=O)[O-]	47	-2	2	6	x	x
C[C@H]1C(c2ccccc2F)O[C@]2(C[C@H](O)c3c(ccc4ccccc34)O2)C[C@@H]1O (stereo partly specified)	x	-11	-17	x	x	x
O=C(NCCCc1ccccc1)[C@H](Cc1c[nH]c2ccccc12)NC1(C(=O)NCCc2c[nH]c3ccccc23)CCC1	x	6	0	x	x	x
C=C1CC2(CC(c3ccccc3)OC(c3ccccc3)C2)OC1=O (stereo unspecified)	-16	13*	10	-3	-2	-2
O=C(NCc1ccccc1)C1Cc2c(-c3ccc(Cl)cc3)ccnc2O1 (stereo unspecified)	-7	-1	1	15	x	x
NC(=O)c1ccc(NC(=O)COC(=O)CCC2CCCCC2)cc1	-8	14*	-6	1	-5	-3
CCOC(=O)/C(C#N)=C/c1c(OCC)n(CC)c2ccccc12	-6	10*	-8	33	-10	-9
CC(C)(C)N(Cc1cn(Cc2ccccc2)nn1)S(=O)(=O)c1ccccc1Br	x	7	4	x	x	x
O=C(O)c1cccc(NC(=O)c2ccccc2)c1	1	11*	8	-3	-2	1
Cc1ccc(/C=C2/C(=O)c3ccc(C(=O)O)cc3C2=O)o1	14	19*	-5	-7	-3	-13
CN(C)c1ccc(O)c2c1CC1CC3[C@@H](N(C)C)C(=O)C(C(N)=O)=C(O)[C@]3(O)C(=O)C1=C2O (stereo partly specified)	17	17*	1	0	-3	-7
C[C@H]1[C@@H](NC(=O)C2CCC2)CC[C@@]23CCCN2C(=O)CCC[C@@H]13	x	1	1	x	x	x
CCN(C[C@H]1[C@@H](c2ccc(C3=CCCC3)cc2)[C@H](CO)N1C(=O)c1cccnc1)S(=O)(=O)c1ccccc1[N+](=O)[O-]	x	0	0	x	x	x
Cc1cccc(C)c1N(CC(=O)NC1CCCCC1)C(=O)c1csnn1	-4	16*	-1	-2	-5	1
CC(C)(C)OC(=O)N1C(=O)[C@](OC(=O)c2ccccc2)(c2ccccc2)c2cccc(F)c21	x	1	1	26	x	x
COc1cccc(C(=O)Nn2c(-c3cccs3)nc3ccccc3c2=O)c1OC	13	-2	0	7	x	x
SMILES	Cardio protect	PLCg1 inh	PLC-beta3 inh	FAS TE block	PLCg1 ctr	PLCbeta3 conf
Cc1nc(Nc2nc(CSc3nc4ccccc4[nH]3)cc(=O)[nH]2)nc2ccccc12	44	9	5	0	x	x
CCCCNC(=O)COC(=O)c1ccc(C)c(NC(=O)c2ccco2)c1	-7	4	0	-6	x	x
Cc1ccccc1C(=O)NC1CCCCN(Cc2cccc(C(F)(F)F)c2)C1=O (stereo unspecified)	x	2	-2	x	x	x
O=C(CN1CCC(n2nnc3cc(C(F)(F)F)ccc32)CC1)N1CCc2ccccc21	-12	13*	7	20	-6	-2
Cc1ccc(NC(=O)CSc2nnc(C3CCCCC3)n2N)cc1F	-2	13*	3	4	-3	1
CCOC(=O)C1=NOC(C(=O)Nc2nccs2)(C(=O)C2CC2)C1 (stereo unspecified)	x	-1	-3	x	x	x
O=C(NC1CCCCC1)O[C@H]1CC[C@@]23CCCN2C(=O)CCC[C@H]3C1	x	2	4	x	x	x
CC(=O)C1CCC2C3CC(O)C4=CC(=O)CCC4(C)C3C(=O)CC12C (stereo unspecified)	6	-1	2	-7	x	x
O=C(CCCN1C(=O)c2cccc3cccc(c23)C1=O)N1CCN(c2ccccc2)CC1	5	0	2	5	x	x
Cc1c(C(=O)c2ccc(Cl)c(Cl)c2)cnc2cc3c(cc12)OCO3	-2	-3	-4	21	x	x
COC(=O)C12OCC34C(CC5C(C)=C(O)C(=O)CC5(C)C3C(O)C1O)OC(=O)C(OC(=O)C=C(C)C)C24 (stereo unspecified)	3	12*	7	-11	-2	-6
O=C(N/N=C/c1cccc(F)c1)c1c(O)c2c([nH]c1=O)CCCC2	-17	6	12*	-11	-2	0
CC(CCc1ccccc1)NC(=O)c1cccs1 (stereo unspecified)	-2	4	12*	-6	-2	1
O=C1/C(=C/C=C/c2ccco2)SC(=S)N1c1ccc(O)cc1	-1	22*	-8	6	-9	-23
C[C@@H]1CN([C@@H](C)CO)C(=O)CCCn2nncc2CO[C@H]1CN(C)CC1CC1	x	3	0	x	x	x
C[C@@H]1CNC(=O)c2c(C(=O)N(C)Cc3ccccc3)ncn21	x	0	-2	x	x	x
COc1ccc(C(C)c2cc3c(cc2OCC(=O)O)OCO3)cc1 (stereo unspecified)	x	4	21*	x	-1	0
CCCC1/C(=N/O)CC(c2ccccc2)NC1c1ccccc1 (stereo unspecified)	2	10*	10	-14	4	4
CCOC(=O)[C@@]12CN(C(=O)OC(C)(C)C)CC=C1N(Cc1ccc(OC)cc1)C(=O)[C@H]2CC(=O)NCC1CCCCC1	x	1	1	x	x	x
